34 compounds from PubChem BioAssay AID999 (SRMLSC, 2007) can be followed below.

In general, viability refers to a read-out of living cells in per cent, often relative to untreated cells.

Activity calls are given as the source filed them.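 Rule for the calls: active = viability at or below 21.59%, 3 SD under the median of tested compounds; inactive = the rest.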

The test can be described thus: growth suppression of PTEN-null HCT116 cells, cell-based, validation, diverse DP compound set (AID 999).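 Note: 100% = median luminescence of untreated cell control wells and 0% = no signal.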 The settings on record: CellTiter-Glo, 60 h, at 10 µM, active compounds read low.
On to `COC1=C[C@@H]2[C@@H]3Cc4ccc(OC)c(O)c4[C@]2(CCN3C)CC1=O`, for which the viability was 96% (inactive). Then `CCCC[C@H]1C(=O)O[C@H](C)[C@H](NC(=O)c2cccc(NC=O)c2OC)C(=O)O[C@@H](C)[C@@H]1OC(=O)CC(C)C`, with 93.3% (inactive); and `CNc1ccc2oc(C[C@@H]3OC4(CC[C@@H]3C)O[C@H](C(C)C(=O)c3ccc[nH]3)[C@H](C)C[C@H]4C)nc2c1C(=O)O` (some centres undefined), with 3.3% (active). Then `O=C1C=C2C=C[C@@H]3C[C@@]2(O1)[C@H]1CCCCN31`, with 79.4% (inactive); and `CSC(=S)NCc1c[nH]c2ccccc12`, with 91.6% (inactive); and `N#CC(C#N)=Cc1ccc([N+](=O)[O-])c(O)c1`, with 108% (inactive).

On to `CC[C@@]1(O)C(=O)OCc2c1cc1n(c2=O)-c2cc3ccccc3nc2C1`, for which the viability was 24.7% (inactive). The figure for `CC(C)(C)[C@]1(O)C[C@@H]2OC(=O)CC23C(=O)O[C@@H]2OC(=O)[C@H](O)C231` (some centres undefined) is 93.3% (inactive); for `NCC(CC(=O)O)c1ccc(Cl)cc1` (centres undefined) it is 94.7% (inactive). The figure for `COC[C@H]1OC(=O)c2coc3c2[C@@]1(C)C1=C(C3=O)C2CCC(=O)[C@@]2(C)C[C@H]1OC(C)=O` (some centres undefined) is 78.4% (inactive). Then `COC(=O)C(O)C(O)(CCC(C)C)C(=O)OC1C(OC)=CC23CCCN2CCc2cc4c(cc2C13)OCO4` (centres undefined), with 26.2% (inactive); and `OCC1CCCN2CCCCC12` (centres undefined), with 106% (inactive); and `C[C@@H]1CC[C@H]2[C@@H](C)C(=O)O[C@@H]3OC4(C)CC[C@@H]1[C@]32OO4`, with 71.5% (inactive). On to `C=C(C)[C@H]1CN[C@H](C(=O)O)[C@H]1CC(=O)O`, for which the viability is 99.8% (inactive).

Take `CN(C)[C@@H]1C(=O)C(C(N)=O)=C(O)[C@@]2(O)C(=O)C3=C(O)c4c(O)cccc4[C@@](C)(O)C3CC12` (some centres undefined): the viability was 97.1% (inactive). As to `C[C@H]1CCC/C=C/C2C[C@H](O)C[C@H]2[C@H](O)/C=C/C(=O)O1` (some centres undefined), the viability was 58.2% (inactive). Then `CN1C[C@H](CNC(=O)OCc2ccccc2)C[C@@H]2c3cccc4c3c(cn4C)C[C@H]21`, with 75.3% (inactive). The figure for `C[C@]12CC[C@@H](O)C[C@@H]1CC[C@@H]1[C@@H]2CC[C@]2(C)C(=O)CC[C@@H]12` is 98.8% (inactive); for `CCCN1CCC[C@@H]2Cc3cn[nH]c3C[C@H]21` it is 105% (inactive); for `CC(C)c1cc2c(c(O)c1O)[C@@]1(C(=O)O)CCCC(C)(C)[C@@H]1CC2` it is 97.5% (inactive). Then `N#Cc1nn(-c2c(Cl)cc(C(F)(F)F)cc2Cl)c(N)c1S(=O)C(F)(F)F` (centres undefined), with 85.6% (inactive). With `O[C@H]1[C@H](O)[C@@H](O)CN2CC[C@H](O)[C@H]12`, the viability is 97.8% (inactive). The figure for `C[C@@H]1O[C@@H](OC2CC(O)C3(CO)C4C(CCC3(O)C2)C2(O)CCC(C3=CC(=O)OC3)C2(C)C[C@H]4O)[C@H](O)[C@H](O)[C@H]1O` (some centres undefined) is 106% (inactive); for `O=C1C=CC(=O)C(Cl)=C1` it is 95.1% (inactive); for `N#CC(C#N)=Cc1cc(O)c(O)c([N+](=O)[O-])c1` it is 106% (inactive). Regarding `C=CCN1CC[C@]23c4c5ccc(O)c4O[C@H]2C(=O)CC[C@@]3(O)[C@H]1C5`, the viability was 89.3% (inactive).

`NCCc1c[nH]c2ccc(O)cc12`: the viability was 98.1% (inactive). Then `CC/C(=C(\c1ccccc1)c1ccc(OCCN(C)C)cc1)c1ccccc1`, with 35.9% (inactive). The figure for `Nc1ccncc1` is 100% (inactive). Then `O=C1CCC[C@H]2[C@@H]3CCCN4CCC[C@H](CN12)[C@H]34`, with 105% (inactive).

On to `CCCCCCCCCCCCCC(=O)O[C@@H]1[C@@H](C)[C@@]2(O)[C@@H](C=C(CO)C[C@]3(O)C(=O)C(C)=C[C@@H]23)[C@@H]2C(C)(C)[C@]12OC(C)=O`, for which the viability is 53.1% (inactive).

For `CCN1C[C@@]2(COC)C3[C@@H](OC)[C@H]4C1[C@@]3(C1C[C@]3(O)C(OC)[C@H](O)[C@@]4(OC(C)=O)C1[C@H]3OC(=O)c1ccccc1)[C@H](OC)C[C@H]2O` (some centres undefined), the viability is 89.3% (inactive). Turning to `CC(=O)O[C@H]1[C@H]2[C@@H](OC(=O)Cc3ccccc3)[C@@H](C)C[C@]2(OC(C)=O)C(=O)/C(C)=C/[C@@H]2[C@H](CC[C@@]13CO3)C2(C)C`, the viability is 68.9% (inactive). The figure for `CC1=C2[C@H]3OC(=O)[C@@H](C)[C@@H]3CC[C@@]2(C)C=CC1=O` is 95.7% (inactive).
